Screening data from PubChem BioAssay.
Only some compounds are listed: those with a hit (about 19% of all), similar ones and a draw of the others.
IL-1B inflam inh: qHTS for Inhibitors of Inflammasome Signaling: IL-1-beta AlphaLISA Primary Screen; THP-1 LPS/ATP IL-1B secretion, AlphaLISA, 16 h; hits give low values; activity change, % at 57.5 µM; actives 4.7% (n = 360,000); in the data active = activity change below about -50%; inconclusive = mostly about -30% to -49%
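THP-1 cells pretreated 1 hr with compounds (up to 57.5 uM final), then stimulated with LPS (250 ng/mL final) plus ATP (1.25 mM final); secreted IL-1B measured by AlphaLISA after 16 hr, decreased signal indicating inhibition.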
DT40 TDP1 no CPT: qHTS for Inhibitors of human tyrosyl-DNA phosphodiesterase 1 (TDP1): qHTS in cells in absence of CPT; DT40 Tdp1-/- hTDP1 cells, no CPT, ATP luminescence, 48 h; Potency, µM (highest dose often 46.2 µM), without a hit: at the highest dose activity change, negative = growth inhibition, most hits filed as inhibitors; actives 15% (n = 420,000); AID 686978, 2013; note: potency is the fitted concentration of half-maximal effect; nearly all actives have a fitted effect of over 55% in size
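Luminescent ATP content (CellTiter-Glo) served as the growth readout. Knockout chicken DT40 cells expressing human TDP1 were exposed to compounds without camptothecin for a minimum 48 hr at 37 °C.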
HT1080 IDH1KD tx: qHTS for induction of synthetic lethality in tumor cells producing 2HG: qHTS for the HT-1080-IDH1KD cell line; HT-1080 IDH1 knockdown viability, ATP luminescence, 48 h; actives 2% (n = 360,000); AID 686971, 2013; Potency, µM (titrated, usually from 46.1 µM), inactives show at the top dose activity, negative = toxicity, hits mostly cytotoxic;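 note: potency is the fitted concentration of half-maximal effect; 0% = DMSO wells and -100% = cell-free medium wells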
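Luminescent ATP read-out (CellTiter-Glo, 10 min at room temperature) after 48 h compound exposure at 37 °C gave viability of IDH1-knockdown HT-1080 cells. Activity was normalised to DMSO and cell-free wells, then fitted as concentration-response curves.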
TDP1 cell CPT: qHTS for Inhibitors of human tyrosyl-DNA phosphodiesterase 1 (TDP1): qHTS in cells in presence of CPT; Potency, µM (series often up to 46.2 µM), for inactives: top-dose activity change, negative = growth inhibition, hits mostly inhibitors; AID 686979, 2013; actives 12% (n = 420,000); chicken DT40 Tdp1-/-;hTDP1 cells + 20 nM CPT, ATP luminescence, 48 h; note: potency is the fitted concentration of half-maximal effect; nearly all actives have a fitted effect of over 55% in size
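Cell growth measured by CellTiter-Glo luminescence after a minimum 48 h, 37 C compound exposure with 20 nM CPT in Tdp1-knockout DT40 cells stably expressing hTDP1, seeded 400/well; qHTS titration format.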
HT1080-NT tox: qHTS for induction of synthetic lethality in tumor cells producing 2HG: qHTS for the HT-1080-NT fibrosarcoma cell line; actives 1.6% (n = 360,000); HT-1080-NT fibrosarcoma viability, CellTiter-Glo ATP luminescence, 48 h; Potency, µM (highest dose often 46.1 µM), without a hit: at the top dose activity, negative = less viability, most hits filed as cytotoxic; AID 686970, 2013;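 note: NT is the 2HG producing partner of a matched IDH1 knockdown line; potency is the fitted concentration of half-maximal effect; 0% = DMSO-treated cells and -100% = media-only wells without cells; nearly all actives have a fitted effect of over 55% in size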
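Read-out is CellTiter-Glo luminescence after 10 minutes at room temperature, following 48 hours' compound treatment of HT-1080-NT cells (750 cells/well, RPMI, 5% FBS, 37 degrees C).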
Numbers without * were called inactive; ? = inconclusive; . = no result shown. Unless noted, calls come from the whole dose curve; as a rule, active = well fitted curve in the direction sought with a large enough effect; inconclusive = small, poorly fitted or top-dose-only effect, or another doubt; inactive = no such curve, though single readings can be large; an effect the other way counts as inactive or inconclusive. Unless noted, % is set by controls: 0 for no effect and ±100 for the full control effect.

SMILES	IL-1B inflam inh	DT40 TDP1 no CPT	HT1080 IDH1KD tx	TDP1 cell CPT	HT1080-NT tox
COc1c(O)cc(O)cc1O	.	-19%	.	-18%	.
COc1ccc2cc(C(N)=O)c(=Nc3ccccc3)oc2c1	-24	15µM*	-2%	?	17%
COc1ccc(S(=O)(=O)Nc2ccc3c(c2)C(=O)N([C@H](C)CO)C[C@H](C)[C@@H](CN(C)C(=O)NC2CCCCC2)O3)cc1	-10	0%	1%	-18%	2%
CCOc1ccc(N2C(=O)CC(N(CCc3ccc(OC)cc3)C(=O)/C=C/C(=O)O)C2=O)cc1 (centres undefined)	-8	23%	2%	-21%	2%
Cc1cccc(N2CCN(C(=O)CN3C(=O)C4CC=CCC4C3=O)CC2)c1C (centres undefined)	19	?	1%	-24%	26%
CN(C)N=C1c2cc(S(=O)(=O)N(C)C)ccc2-c2ccc(S(=O)(=O)N(C)C)cc21	9	2.9µM*	-25%	4.6µM*	-18%
CCN(CC)S(=O)(=O)c1cc(NC(=O)CNc2cccc(S(=O)(=O)N3CCOCC3)c2)ccc1C	-10	2.1µM*	18µM*	5.2µM*	6.5µM*
CCN1C(=O)/C(=C/c2ccc(N3CCCC3)cc2)NC1=S	-67*	23µM*	-13%	23µM*	-6%
O=C1NC[C@H](Cc2ccc(O)cc2)N(C[C@@H]2CCCN2C[C@H](Cc2ccccc2)N2C[C@H](Cc3ccc(O)cc3)N(CC3CCCCC3)C(=O)C2=O)C1=O	-1	?	-2%	?	-20%
CC(NC(=O)Cc1cccs1)C(c1cccs1)N1CCN(c2ccccc2F)CC1 (centres undefined)	-3	?	-3%	18µM*	?
COc1ccc(-c2c3c(nc4sc(C(=O)Nc5ccccc5)c(N)c24)CCC3)cc1	?	?	3%	-10%	0%
CCOc1ccccc1N1CCN(C(=S)Nc2ccc(S(=O)(=O)Nc3ncccn3)cc2)CC1	0	-1%	0%	-3%	-2%
COc1ccccc1N1CCN(Cc2nc(-c3ccc(F)cc3)oc2C)CC1	-2	18µM*	-21%	?	-16%
Cc1cc(OCC(=O)N(Cc2ccco2)c2c(N)n(Cc3ccccc3)c(=O)[nH]c2=O)ccc1Cl	-23	?	-1%	26µM*	-14%
C(=NNC1=NCCN1)c1ccnc2ccccc12	-103*	?	-2%	-4%	7%
C/C(=N\Nc1cc(N2CCOCC2)ncn1)c1ccc(O)cc1	-95*	?	-5%	8.2µM*	4%
CCOc1ccccc1N1CC(c2nc3ccccc3n2CCCCOc2cc(C)ccc2C)CC1=O (centres undefined)	.	?	.	26µM*	.
COc1ccccc1NC(=O)CSc1nnc2c3ccccc3n(C(C)C)c2n1	.	4.6µM*	.	3.7µM*	.
CC(C)[C@H](NC(=O)N1CC(=O)Nc2ccccc21)C(=O)N1CCC(C(=O)O)CC1	-10	33%	-1%	5%	-2%
CCOCCCNC(=O)NC(C)c1c(-n2cccc2)sc2c1CCN(CC)C2 (centres undefined)	.	16µM*	.	13µM*	.
Cc1ccc(S(=O)(=O)N2CCOC23CCN(C(=O)c2ccccc2Br)CC3)cc1	0	?	3%	?	0%
COc1[nH]c(/N=C/c2ccco2)c(C#N)c1C#N	.	?	.	16µM*	.
Cc1cccc(NS(=O)(=O)c2ccc(C)c(C(=O)NNC(=O)c3csc(N4CCOCC4)n3)c2)c1	-23	-2%	-1%	2%	-9%
O=C(COC(=O)c1cc(S(=O)(=O)N2CCCCC2)ccc1N1CCOCC1)c1ccccc1Cl	-1	-28%	7%	-14%	3%
